Out of some 48,000 compounds screened, about 13,000 (27%) showed an effect of 50% or more. The list shows a part of the results.
The compounds below were run on Wolbachia pipientis (assay: Anti-Wolbachia Cell-Based Screen). Settings: 5 µM.
Assay type: functional
Parameters: scale not given: in the data most compounds retested in dose-response had high values

Row | SMILES | Percent Effect [%]
1 | CCS(=O)(=O)N1CCC(C(=O)NC(Cc2ccsc2)c2nccs2)CC1 (stereo not given) | 102.7
2 | CC(c1ccco1)N(C(=O)c1cccc(C#N)c1)C1CC1 (stereo not given) | -7.767
3 | O=C(c1cccc(N2CCCC2=O)c1)N1CCCC(n2cncn2)C1 (stereo not given) | 0.04653
4 | Cc1cc(F)ccc1-n1cc(O)c(C(=O)NCC2(O)CCC2)n1 | 99.53
5 | CCCc1cc(NCCn2cccn2)n2nccc2n1 | -0.5952
6 | Cc1ccc(CNC(=O)c2nc3c(o2)CN(c2ncccn2)C3)o1 | -19.04
7 | Cn1ccc(C(=O)N2C[C@@H]3CN(CC4CC4)CCO[C@@H]3C2)n1.O=C(O)C(F)(F)F | -13.66
8 | COC(=O)C1(C)CCN(C(=O)NCCc2c(C)[nH]c3ccccc23)C1 (stereo not given) | -5.132
9 | CC(C)(C)C(=O)N1CCN(CCOc2cccc(C#N)c2)CC1 | 23.12
10 | CC(=O)N(C)Cc1nn(C)c2c1CN(Cc1ccsc1)C2.O=C(O)C(F)(F)F.O=C(O)C(F)(F)F | -3.994
11 | COCc1nc2cc(NCc3ncc[nH]3)ccc2o1 | 3.493
12 | COC(=O)CCC(=O)NC1CCCc2cc(OC(F)F)ccc21 (stereo not given) | 7.111
13 | O=C(CCOc1ccccc1Cl)N1CCN(c2cnccn2)CC1 | 81.46
14 | CN(C)C(=O)CN1C[C@@H]2CC[C@H](C1)N(Cc1ccc3nsnc3c1)C2 | 10.45
15 | CCc1nnc(CNc2ccc(CC(=O)N3CCSCC3)cc2)o1 | 7.337
16 | O=C(NC[C@H]1OC[C@@H](NCc2ccccc2F)[C@@H]1O)Nc1ccccc1 | -9.055
17 | CCN(Cc1ccncc1)c1cc(C2CCCNC2)nc(C)n1 (stereo not given) | 103.1
18 | CC(C)c1nnc(NCCS(C)(=O)=O)s1 | -6.765
19 | N#Cc1c(F)cccc1N1CCN(S(=O)(=O)c2cccs2)CC1 | -7.537
20 | CC[C@@]1(O)CCN(C(=O)CCNC(=O)c2ccc(F)cc2)C[C@H]1O | -29.52
21 | Cc1ccc(C(=O)N2CCC(n3cc(CO)nn3)CC2)cn1 | 1.663
22 | CCc1nc(COc2ccc(OCc3cnn(C)c3)cc2)no1 | -33.42

Row | SMILES | Percent Effect [%]
23 | CN1CC2(CCN(C(=O)c3cccnc3)CC2)c2cccc(F)c21.Cl | 104.8
24 | O=C(CN1CCCCC1)NCc1cccnc1-n1cnc2ccccc21 | -3.687
25 | CC(C)N1CCC(c2cnc(-c3cncnc3)cn2)CC1 | 77.04
26 | Cc1cc(C)n(CC2CCCN2C(=O)c2ccc(NC3CC3)nc2)n1 (stereo not given) | 104.7
27 | O=C1NCCN1C1CCN(Cc2nc(-c3ccsc3)no2)CC1 | 100.1
28 | CC(C)N1CCC2(C=C(C(=O)N(C)C)c3ccccc32)CC1.O=C(O)C(F)(F)F | -1.303
29 | COCc1cn([C@@H]2c3ccccc3C3(CCNCC3)[C@H]2O)nn1 | -6.385
30 | COc1ccc(NC(=O)C2CCCO2)cc1OCc1cccnc1 (stereo not given) | 5.381
31 | O=C1Nc2ccccc2/C1=C1\CCCCCN1 | 122.1
32 | CC(C)(C(=O)NCC1CC1)c1ccccc1F | -12.8
33 | CN(CC(=O)Nc1cc(-n2nnnc2C2CC2)ccc1F)C1CCC1 | -0.6608
34 | COc1ccc(CNC(=O)NC2CCN(CC3CCCC3)CC2)cn1 | 15.19
35 | Cc1cc(N2CCC3(CCC(=O)N(CCCO)C3)CC2)nc(N(C)C)n1 | 15.64
36 | CNC(=O)C1CCCCN1C(=O)Cc1csc(-c2ccc(C)o2)n1 (stereo not given) | 7.331
37 | CCOC(=O)N1CCC(C(=O)Nc2nnc(C(F)(F)F)[nH]2)CC1 | 5.698
38 | O=C(c1cc(F)cc(F)c1)N1CCC(O)(C(F)(F)F)CC1 | 87.26
39 | CC(C)c1cc(C(=O)N2C[C@H]3CC[C@@H]2CN(Cc2cccnc2)C3)no1 | 0.5633
40 | Cc1nn(CCO)cc1CN1CCCC1c1nc2c(C)cccc2[nH]1 (stereo not given) | -6.904
41 | O=C(CCC1CCCO1)NCc1ccnc(-n2cccn2)c1 (stereo not given) | -9.533
42 | COCCc1noc(CNC2CCc3nc(C(C)C)nn3C2)n1 (stereo not given) | -13.08
43 | Cc1cc(C)n(CC2CCCN2C(=O)c2cnn(C)c2C2CC2)n1 (stereo not given) | -2.201
44 | CCN(Cc1nc(C2CC2)no1)Cc1ccc(C#N)cc1F | -4.842

Row | SMILES | Percent Effect [%]
45 | CCCOc1ccc(CNc2cncc(-n3cccn3)n2)cc1 | 92.88
46 | C[C@H](c1ccc(F)cc1)n1c(C2CCN(C)CC2)n[nH]c1=O | -149.6
47 | CCc1nc(CCNC(=O)Nc2ccc(C(=O)NC)cc2C)cs1 | 3.747
48 | Cn1cc(CNCC2Cn3nnc(-c4ccccc4)c3CO2)cn1 (stereo not given) | -12.32
49 | CN(CC1CN(CCn2cc(C#N)cn2)CCO1)c1cccnn1 (stereo not given) | -17.7
50 | OCCc1cn(CC2CCCN(Cc3nccs3)C2)nn1 (stereo not given) | -2.093
51 | CCOCCN1CCN(Cc2nnc(-c3occc3C)o2)CC1 | -3.196
52 | CCOc1ncccc1CNC(=O)N1CCC(n2cncn2)CC1 | 108.5
53 | COC(=O)c1ccc(C(=O)NCc2nn(C)c3c2COCC3)cc1 | 116.6
54 | Cn1cc(CN2CCc3ccc(=O)n(CC4CC4)c3CC2)cn1 | 115.2
55 | Cc1cc(CN2CCOC(CN(C)C)C2)no1 (stereo not given) | -11.72
56 | Cn1cccc1C(O)CNS(=O)(=O)Cc1ccccc1 (stereo not given) | -5.113
57 | Cc1nccn1CCCC(=O)N1CCC(N(C)c2cccnn2)CC1 | 114.4
58 | CN(Cc1ccccc1F)C(=O)c1ccoc1 | 5.435
59 | CC(C)c1nc2n(n1)CC(NCc1ncc(-c3ccccc3)o1)CC2 (stereo not given) | -0.3467
60 | COc1ccc(OCc2nc(C(=O)N3CCCNC(=O)C3)co2)cc1 | -7.469
61 | CC[C@H]1COCCN1C(=O)CCCn1nnc(-c2ccc(F)cc2)n1 | -1.392
62 | C[C@@H]1CN(Cc2cccnc2)C[C@]12CCN(CCN1CCCC1)C2=O.O=C(O)C(F)(F)F.O=C(O)C(F)(F)F.O=C(O)C(F)(F)F | 95.13
63 | CCOCCN1CCN(Cc2nnc(C3CC3)o2)CC1C (stereo not given) | -16.34
64 | Cc1cc(CC(C)Nc2ncnc3cccc(F)c23)[nH]n1 (stereo not given) | -16.45
65 | O=C(NCCn1ccnc1)c1cccc(Br)c1 | 8.46

Source: ChEMBL document CHEMBL3988442, “University of Dundee, Small-Polar-MMV Screening Library” (2021)
